The list is not random: actives were taken first. Their share in the collection is about 10%.
MCF10A rerep = inducers of DNA re-replication in MCF 10A breast cells; 2.9% of 350,000 active; Potency, µM (doses to about 46.1 µM), inactives show at the top dose activity, positive = re-replication, hits mostly activators; AID 624296; MCF 10A DNA re-replication, Hoechst nuclear intensity, 48 h; further: % of control where 0% means no effect; nearly all actives have a fitted effect of over 50% in size
SW480 rerep = induces DNA re-replication in SW480 colon adenocarcinoma cells; SW480 DNA re-replication, Hoechst DNA content imaging, 48 h; Potency, µM (doses to about 46.1 µM), for the others: at the top dose re-replication activation, hits mostly activators; 1.8% of 340,000 active; further: % of control where 0% means no effect; nearly all actives have a fitted effect of over 55% in size
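Treated cells incubate 48 hr (37 C, 5% CO2), are stained 40 min with Hoechst, and nuclear fluorescence is enumerated; a rise in nuclei with high DNA signal marks re-replication.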
RORg inh = blocks mouse ROR gamma transcriptional activity; P51450; Drosophila S2 Gal4-RORgamma UAS-luciferase reporter, 20 h; Potency, µM (top dose mostly 53.6 µM), for inactives: at the top dose activity change, negative = inhibition, usual class: inhibitors; 5.4% of 310,000 active; AID 2551; further: on the % scale 0 is the no-effect control and ±100 the full control effect; nearly all actives have a fitted effect of over 60% in size
Target sequence (P51450 whole entry, looked up, the tested form may be a part): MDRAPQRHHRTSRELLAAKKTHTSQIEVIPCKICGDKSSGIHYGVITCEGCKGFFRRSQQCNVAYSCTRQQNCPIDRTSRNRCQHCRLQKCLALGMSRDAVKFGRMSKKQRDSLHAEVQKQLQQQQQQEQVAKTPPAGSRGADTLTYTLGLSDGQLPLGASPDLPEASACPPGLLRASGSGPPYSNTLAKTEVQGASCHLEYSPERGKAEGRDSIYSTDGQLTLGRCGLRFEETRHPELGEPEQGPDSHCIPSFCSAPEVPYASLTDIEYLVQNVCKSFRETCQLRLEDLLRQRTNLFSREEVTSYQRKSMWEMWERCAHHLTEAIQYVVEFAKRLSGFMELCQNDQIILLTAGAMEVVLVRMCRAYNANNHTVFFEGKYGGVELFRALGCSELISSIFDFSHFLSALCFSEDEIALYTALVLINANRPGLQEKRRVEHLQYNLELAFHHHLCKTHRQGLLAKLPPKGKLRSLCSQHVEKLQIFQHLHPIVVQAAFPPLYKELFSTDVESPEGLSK
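Stably transfected Drosophila Schneider cells are the test system, with ROR gamma fused to Gal4 and luciferase under UAS control; luminescence is read after 20 hr of 700 uM copper sulfate induction at ambient temperature.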
KB-3-1 tox = KB-3-1 parental cell cytotoxicity. Potency, µM (titrated, usually from 46.1 µM), hits mostly cytotoxic. 1.4% of 400,000 active. KB-3-1 viability, CellTiter-Glo ATP luminescence, 72 h. AID 1347075; further: on the % scale 0 is the no-effect control and ±100 the full control effect; nearly all actives have a fitted effect of over 60% in size
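Cytotoxicity measured as CellTiter-Glo luminescence after 72 h at 37 C. Compound titrations were pinned onto drug-naive KB-3-1 parental adenocarcinoma cells grown in DMEM with 10% FBS, and normalized data fitted to concentration-response curves.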
KB-V1 cytotox = KB-V1 MDR subline cytotoxicity. 3.4% of 400,000 active. AID 1347076. KB-V1 MDR cells viability, CellTiter-Glo, 72 h. Potency, µM (top dose mostly 46.1 µM), most hits filed as cytotoxic; further: on the % scale 0 is the no-effect control and ±100 the full control effect; nearly all actives have a fitted effect of over 60% in size
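Luminescent ATP read-out (CellTiter-Glo, 10 min) measures survival of drug-selected KB-V1 MDR cells after 72 h, 37 degrees C compound exposure. Medium: phenol-red-free DMEM, 10% FBS. Values from fitted concentration-response curves.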
Gal4-VP16 FLuc = Gal4-VP16 reporter inhibition counter-screen; Drosophila S2 Gal4-VP16 UAS-luciferase, luminescence, 20 h; Potency, µM (series often up to 53.6 µM), for inactives: top-dose activity, negative = inhibition, usual class: inhibitors; 3.5% of 310,000 active; AID 2546;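 further: Gal4-VP16 expression switched on by copper sulfate through the metallothionein promoter; on the % scale 0 is the no-effect control and ±100 the full control effect; nearly all actives have a fitted effect of over 50% in size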
* marks the source's active call; other numbers are inactive results; i = inactive; ? = inconclusive; · = no result shown; [ ] = dose if it differs, or a comment. The call rests on the fitted dose curve; in most records, active means well fitted curve in the direction sought with a large enough effect; inconclusive means small, poorly fitted or top-dose-only effect, or another doubt; inactive means no such curve, though single readings can be large; an effect the other way counts as inactive or inconclusive. Potency means the concentration at half of the fitted maximal effect.

SMILES | MCF10A rerep | SW480 rerep | RORg inh | KB-3-1 tox | KB-V1 cytotox | Gal4-VP16 FLuc
CN1CCN(NC(=O)c2cc(-c3ccc(Cl)s3)nc3ccccc23)CC1 | 15µM* | 16µM* | -4% | i | i | -5%
Cc1cccc(-n2ncc3c2CCCC3NC(=O)C2(C(N)=O)CC2)c1C (stereo not drawn) | 5% | 5% | ? | ? | i | 7.9µM*
CC(=O)c1c(C)oc2c1cc(NS(=O)(=O)c1ccc(Br)cc1)c1ccccc12 | · | · | · | 5.2µM* | ? | ·
O=C(Nc1ccc(F)cc1)c1nn(-c2ccccc2)c(=O)cc1Cl | ? | ? | ? | 4.6µM* | ? | ?
CC(=O)N1N=C(c2ccc(C(C)(C)C)cc2)OC1(C)C | ? | ? | ? | i | i | ?
O=C1COc2ccc(-c3csc(=Nc4ccc(OC(F)F)cc4)n3CC3CCCO3)cc2N1 (stereo not drawn) | 16µM* | ? | ? | ? | 2.9µM* | ?
O=C(NCCc1ccccc1Cl)c1cc2ccccn2n1 | · | · | · | i | i | ·
O=C(Cc1cccs1)NCc1cccs1 | 0% | -12% | 12% | i | i | 6%
COc1ccc(NCc2nc3ccccc3n2CCOc2ccccc2)cc1 | ? | 2% | 16µM* | ? | 2.3µM* | -15%
CCCSCCCNC(=O)C1CCN(c2nc3ccccc3nc2C(F)(F)F)CC1 | · | · | · | i | i | ·
Cc1cc(O)c(C)c2c1CC[C@H]1[C@H](C)C(=O)O[C@H]21 | · | · | -19% | · | · | 17%
CC(=O)c1cc(-c2ccccc2)n(CC(=O)NCCc2ccc(C)cc2)c1C | · | · | · | i | i | ·
CC(=O)c1cccc(NC(=O)Cn2nc(C)n3cccc3c2=O)c1 | · | · | · | i | i | ·
COc1ccc(NC(=S)N(CCCN2CCCC(C)C2)Cc2cccs2)cc1 (stereo not drawn) | 28% | 0% | 11µM* | i | i | -7%
Nc1cc(Cl)c([N+](=O)[O-])cc1O | · | · | 40% | · | · | ?
CCCSC(=S)c1c(C)[nH]n(-c2ccccc2)c1=O | 17% | ? | 0.32µM* | ? | ? | 0.79µM*
O=C(O)c1ccc(CNC(=S)Nc2ccccc2)cc1 | -5% | -6% | -6% | i | i | -4%
Cc1ccccc1N1Cc2ccccc2C1=O | · | · | · | i | i | ·
CC(C)(C)OC(=O)NCCc1nnc(S(=O)(=O)Cc2ccc(Cl)cc2Cl)o1 | 7.3µM* | ? | ? | i | i | 7.1µM*
Cc1c(/C(O)=C2/C(=O)C(=O)N(CCN3CCOCC3)C2c2ccccn2)cnn1-c1ccccc1 (stereo not drawn) | -10% | 4% | 1.1µM* | i | ? | ?
S=C(NCCOCCOCCNC(=S)Nc1ccccc1)Nc1ccccc1 | 1% | 3% | 5µM* | i | i | ?
CCOc1ccc(-c2nnc(NC(=O)COc3ccccc3F)o2)cc1 | · | · | · | i | i | ·
Cc1nnc(SCCCN2C(=O)c3ccccc3C2=O)o1 | -1% | -2% | 6% | i | i | 17%
COc1cccc(-n2nnc3c(=O)n(Cc4ccc(C)cc4)cnc32)c1 | 14% | 0% | 29% | i | ? | 8%
Cc1sc2nc[nH]c(=S)c2c1-c1ccccc1 | ? | -4% | 0.28µM* | i | ? | 0.63µM*
SMILES | MCF10A rerep | SW480 rerep | RORg inh | KB-3-1 tox | KB-V1 cytotox | Gal4-VP16 FLuc
COc1ccc(S(=O)(=O)Nc2cc(-c3cn4ccc(C)cc4n3)ccc2C)cc1OC | · | · | · | i | i | ·
O=C(Oc1ccc2[nH]cc(CCN3C(=O)c4ccccc4C3=O)c2c1)c1ccco1 | 12µM* | -8% | 14% | i | i | -5%
COc1ccccc1/C=N/NC(=S)NCc1ccco1 | -2% | -89% | 2µM* | i | i | 11µM*
Cc1cccc(-n2ncc3c(N4CCCc5ccccc54)ncnc32)c1 | 12µM* | 21µM* | 18% | ? | 8.2µM* | -1%
O=C1C=C[C@@H](O)[C@@H]2[C@H]3C(=O)N(c4ccc(F)cc4F)C(=O)[C@@H]3CC[C@@H]12 | · | · | -10%[10 µM] | · | · | 0%[10 µM]
COC(=O)C(Cc1c[nH]c2ccccc12)NC(=O)c1cccs1 (stereo not drawn) | -2% | ? | 31% | i | i | -15%
c1ccc(CCNc2ncnc3c2cnn3-c2ccccc2)cc1 | ? | 18µM* | ? | i | i | ?
O=C(Nc1nc2ccccc2n1CCN1CCOCC1)c1ccccc1 | 0% | -1% | 2.8µM* | i | i | 3.5µM*
O=C(NCCCCCCCN1CCCCCCC1)C(C1CCCCC1)C1CCCCC1 | 2% | ? | · | ? | 3.3µM* | ·
COC(=O)C/C=C\[C@@H](C)[C@@H](/C=N\OCC[C@H]1C=C[C@H](OC(C)=O)[C@@H](COC(C)=O)O1)NS(=O)(=O)c1ccc(C)cc1 | · | · | 1%[10 µM] | · | · | -5%[10 µM]
CCc1cc(-c2n[nH]c(C)c2Oc2ccc(C(C)C)cc2)c(O)cc1O | ? | ? | 7.1µM* | ? | ? | ?
O=C(CCN1C(=O)C2C3C=CC(C4CC34)C2C1=O)Nc1ccc(Cl)cc1O (stereo not drawn) | 0% | 0% | 3% | · | · | -6%
S=c1[nH]c2ccc(Cl)cc2[nH]1 | 2% | -5% | -3% | i | 18µM* | 7%
Cc1cc(C)nc(SC2=CS(=O)(=O)c3ccccc32)n1 | 16µM* | 21µM* | -36% | 18µM* | ? | 29%
CCn1ccc2cc(S(=O)(=O)N3CCCN(C(=O)Nc4ccccc4F)CC3)ccc21 | · | · | · | i | i | ·
Cc1[nH]c2ccccc2c1C(=O)/C=C/c1ccccc1Cl | ? | 19% | -35%[10 µM] | i | ? | 13%
CCn1c(O)c(C=Nc2ccccc2)n(-c2ccccc2)c1=S | 3% | 17%[9.22 µM] | ? | 5.8µM* | ? | ?
C=CCOc1c(Br)cc(CNc2nccs2)cc1OC | 1% | 11% | 13µM* | i | i | 18µM*
O=C(NCc1ccccc1Cl)C(=O)NCC(c1ccco1)S(=O)(=O)c1cccs1 (stereo not drawn) | · | · | · | i | i | ·
CCCCN(CC)CCCn1cnc2c([nH]c3ccc(Cl)cc32)c1=O | · | · | · | i | i | ·
CCN(Cc1ccccc1)S(=O)(=O)c1ccc(-c2coc(C)n2)cc1 | · | · | · | i | ? | ·

High-throughput results: PubChem BioAssay, National Center for Advancing Translational Sciences (NCATS)
